Compound activity deposited in PubChem by National Center for Advancing Translational Sciences (NCATS).
Compounds with a hit are over-represented: about 1.4% of the library has one in this group of screens.
EPAC2 antagonist: EPAC2 (human) antagonism | EPAC2 GEF exchange of Rap1B-BODIPY-GDP, fluorescence | Q8WZA2 | hit rate 0.18% among 360,000 | AID 720708 | Potency, µM (series often up to 114 µM), for inactives: at the top dose activity, negative = inhibition, most hits filed as inhibitors; note: potency is the fitted concentration of half-maximal effect; % is set by controls: 0 for no effect and ±100 for the full control effect; nearly all actives have a fitted effect of over 45% in size
Target sequence (Q8WZA2 whole entry, looked up): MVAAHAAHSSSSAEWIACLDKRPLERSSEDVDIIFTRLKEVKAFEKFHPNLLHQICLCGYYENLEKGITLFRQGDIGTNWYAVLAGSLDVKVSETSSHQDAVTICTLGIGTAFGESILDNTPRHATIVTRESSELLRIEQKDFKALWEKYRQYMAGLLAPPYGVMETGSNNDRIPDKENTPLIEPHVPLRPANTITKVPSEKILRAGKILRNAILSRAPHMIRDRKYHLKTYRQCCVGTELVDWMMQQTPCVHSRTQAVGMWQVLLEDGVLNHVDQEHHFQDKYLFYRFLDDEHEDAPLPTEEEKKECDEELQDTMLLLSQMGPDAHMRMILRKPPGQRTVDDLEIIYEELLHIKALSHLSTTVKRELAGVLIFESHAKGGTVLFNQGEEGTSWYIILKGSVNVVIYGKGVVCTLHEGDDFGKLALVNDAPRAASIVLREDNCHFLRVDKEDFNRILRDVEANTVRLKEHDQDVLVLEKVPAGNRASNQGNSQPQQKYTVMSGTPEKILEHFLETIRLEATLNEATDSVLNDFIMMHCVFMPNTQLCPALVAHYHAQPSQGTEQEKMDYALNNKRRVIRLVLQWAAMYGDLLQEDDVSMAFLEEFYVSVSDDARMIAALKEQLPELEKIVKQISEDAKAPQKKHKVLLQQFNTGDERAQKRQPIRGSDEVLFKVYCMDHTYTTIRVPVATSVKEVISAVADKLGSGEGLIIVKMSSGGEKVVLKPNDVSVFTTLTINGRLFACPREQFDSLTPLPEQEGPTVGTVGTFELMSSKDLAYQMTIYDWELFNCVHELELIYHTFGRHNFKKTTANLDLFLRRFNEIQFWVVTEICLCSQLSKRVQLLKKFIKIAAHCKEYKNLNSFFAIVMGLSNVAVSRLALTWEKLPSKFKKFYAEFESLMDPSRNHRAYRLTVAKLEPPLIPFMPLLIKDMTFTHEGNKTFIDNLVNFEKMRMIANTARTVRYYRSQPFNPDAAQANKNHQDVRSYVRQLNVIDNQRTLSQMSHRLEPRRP
EPAC1 antag: EPAC1 (human) antagonism; hit rate 0.14% among 360,000; EPAC1 GEF assay, Rap1b-BODIPY-GDP exchange fluorescence; Potency, µM (top dose mostly 115 µM), for the others: top-dose activity change, negative = inhibition, most hits filed as inhibitors; O95398; AID 720709;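 note: potency is the fitted concentration of half-maximal effect; plate controls were vehicle for no effect and positive control for full effect; nearly all actives have a fitted effect of over 50% in size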
KCNH2 WT inh: blocks the wildtype human KCNH2 potassium channel. U2OS, BacMam KCNH2, thallium flux FluxOr; stronger effect = lower value. hit rate 0.37% among 340,000. AID 720551. activity change, % at 1.84 µM;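 active = maximum activity change below -70%; inconclusive = maximum activity change between -70% and -50%; inactive = maximum activity change above -50%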; note: % is set by controls: 0 for no effect and ±100 for the full control effect
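U2OS cells were transduced with wild-type KCNH2 virus (2.03 x 10^8 / mL) for 4 h at room temperature, then cultured overnight at 37 C. Thallium flux was read with FluxOr dye. Rate constants were normalized to DMSO controls.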
EPAC2 agonist: activates human EPAC2 exchange factor; Q8WZA2; EPAC2 activation, biochemical qHTS; response scale: 100% = 6.5 mM cAMP response; Potency, µM (series often up to 154 µM), for the others: at the top dose activation, hits mostly activators; hit rate 0.079% among 360,000; note: potency is the fitted concentration of half-maximal effect; nearly all actives have a fitted effect of over 50% in size
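Setup: EPAC2 100 nM, labeled Rap1B complex 250 nM, free GDP 50 uM. Compound titrations pinned in, brief spin, 5 min room temperature incubation. Kinetic fluorescence read over 30 min, normalized to 6.5 mM cAMP.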
KCNH2 3.1 block: inhibitors of human KCNH2 3.1 potassium channel isoform; U2OS KCNH2 3.1, thallium flux FluxOr; stronger effect = lower value; activity change, % (tested at about 1.8 µM); hit rate 0.95% among 340,000;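 active = maximum activity change below -70%; inconclusive = maximum activity change from -70% to -50%; inactive = maximum activity change above -50%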;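 note: thallium influx rate constant from kinetic fluorescence after stimulation buffer; % is set by controls: 0 for no effect and ±100 for the full control effect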
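We transduce U2OS cells with the mutant 3.1 virus, culture them overnight, load FluxOr with Red40 quencher for 45 min, then add stimulation buffer and read kinetically for 2 min to derive a normalized rate constant.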
EPAC1 agonist: agonists of human EPAC1; hit rate 0.073% among 360,000; O95398; Potency, µM (top dose mostly 154 µM), for the others: at the highest dose activation, actives largely listed as activators; EPAC1 agonist qHTS, biochemical assay; response scale: 100% = response to 6.5 mM cAMP; note: potency is the fitted concentration of half-maximal effect; nearly all actives have a fitted effect of over 60% in size
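Read-out is the fluorescence drop as BODIPY-GDP leaves Rap1B (480 nm excitation, 540 nm emission), recorded every 5 minutes over 30 minutes. Reactions held 100 nM EPAC1, 250 nM Rap1B–BODIPY-GDP and 50 uM GDP, with 6.5 mM cAMP setting full activation.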
Starred values were filed as active, the others as inactive; u = inconclusive; x = not tested or not shown; [ ] = another dose, or the depositor's remark. Unless noted, calls come from the whole dose curve; as a rule, active = well fitted curve in the direction sought with a large enough effect; inconclusive = small, poorly fitted or top-dose-only effect, or another doubt; inactive = no such curve, though single readings can be large; an effect the other way counts as inactive or inconclusive.

SMILES | EPAC2 antagonist | EPAC1 antag | KCNH2 WT inh | EPAC2 agonist | KCNH2 3.1 block | EPAC1 agonist
CCc1ccc2c(CN3CCN(Cc4ccccc4)CC3)cc(=O)oc2c1 | -17.4% | -12.3% | -141.5* | 9.7% | -119.8* | 3.1%
CCC(Sc1nc2ncccc2[nH]1)C(=O)N1CCOCC1 (stereo not given) | 6.0% | 1.6% | 5.8 | 1.4% | -8.1 | 6.2%
CCn1cc(C(=O)N[C@@H](CCSC)C(=O)NC(C)(C)CO)c(=O)c2cc3c(cc21)OCO3 | 8.7% | -13.3% | 1.1 | 7.3% | 5.4 | -0.4%
O=c1[nH]c2cc3ccccc3cc2nc1-c1nnnn1C1CCCC1 | -4.1% | 3.3% | x | -13.4% | x | 0.1%
O=C(NCCCN1CCCC1)c1ccc(CS(=O)(=O)c2ccc(Cl)cc2)o1 | -0.4% | -5.2% | 19.6 | 16.1% | -28.7 | 7.5%
O=C(Cc1cccc(NC(=O)C2CCCN(C(=O)C3CCCC3)C2)c1)Nc1ccc(C(=O)N2CCCCC2)cc1 (stereo not given) | 15.1% | -22.8% | 6.3 | -7.6% | 6.3 | 10.6%
Cc1c(CNCC(C)c2ccccc2)c(C(=O)O)c(C)n1Cc1ccccc1 (stereo not given) | -7.1% | 2.4% | 0.6 | -1.9% | -2.5 | -7.0%
c1ccc(CCCNc2ncccn2)cc1 | 0.4% | -17.1% | -9.8 | -0.1% | -97.4* | 3.2%
OC[C@@H]1CN(Cc2ccc(F)cc2)C[C@H](n2cnc3c(N4CCCC4)ncnc32)O1 | 16.4% | -2.2% | x | 12.0% | x | -12.8%
CN(/N=C/c1ccc(-c2ccc([N+](=O)[O-])cc2)o1)c1ccccc1 | -11.2% | -9.1% | -37.6 | -0.7% | -71.6* | -11.4%
COc1ccc(C(=O)NC(=S)NNC(=O)c2ccccc2O)cc1 | 19.8% | -3.5% | -2.4 | -2.2% | -82.7* | 0.1%
OC1(c2ccc(Cl)cc2)CCN(Cc2cn[nH]c2-c2ccccc2)CC1 | 4.7% | -3.1% | u | 4.4% | -86.5* | 14.9%
CCOC(=O)C1=C[C@@H](C(C)C)N(S(=O)(=O)c2ccc(C)cc2)[C@H]1c1ccc(C(F)(F)F)cc1 | -14.8% | -19.5% | x | 4.7% | x | -14.1%
CCOC(=O)c1ccc2[nH]c3c(c2c1)CCCCC3=O | 1.5% | -4.0% | 26.9 | -0.1% | -167.1* | 2.0%
COc1ccc(C[C@H]2CN3C(=NC[C@@H]3C(C)C)N2C[C@H](C)NC(=O)c2ccc(C)c(Br)c2)cc1 | 4.7% | -5.9% | -18.0 | 6.2% | -40.6 | -3.4%
COc1cccc(CNC(=O)CN(C)S(=O)(=O)c2cccc3cccnc23)c1 | 12.9% | -12.4% | 6.7 | 5.0% | -4.7 | -10.0%
CC1=CC(C)(C)NC(=S)N1c1ccc(C)cc1C | 4.7% | 31.8% | -101.4* | 8.5% | 9.9 | 3.7%
CCN(CC)CCCN(C(=O)c1ccco1)c1nc(-c2ccc(Cl)cc2)cs1 | -1.4% | -17.1% | -42.4 | -3.5% | -80.0* | 3.9%
N=c1c2c(n(Cc3ccc(Br)cc3)c3c1CCC3)CCCC2 | -2.8% | 3.0% | 3.8 | 15.7% | -78.1* | 5.0%
Cc1cc2ccccn2c1C(=O)c1cccc([N+](=O)[O-])c1 | u | -2.4% | -3.3 | 24.1% | -1.9 | 19.5%
Cc1ccc(C)c(NC(=O)C2CCCN2/C=C/C(=O)C(F)(F)F)c1 (stereo not given) | 6.2% | 2.8% | -0.6 | 1.6% | -118.9* | 6.8%
CCCN1CCC(=O)N([C@H](COc2ccccc2)c2ccccc2)CC1 | -15.1% | -6.8% | 19.9 | 8.3% | -95.4* | -10.4%
O=C(NC1CCN(S(=O)(=O)c2ccccc2)CC1)c1ccc(F)cc1 | -7.6% | 8.7% | -2.8 | 8.0% | -0.1 | 12.1%
CCOC(=O)C1(CCc2ccccc2)CCN(Cc2cnc(N(C)C)s2)CC1 | -10.6% | -0.1% | -86.2* | -2.1% | -112.0* | 4.5%
CC(C)N1CCC(N2CCN(CCCn3cccn3)CC2CCO)CC1 (stereo not given) | 9.1% | 1.8% | -7.3 | 4.9% | 3.1 | -7.6%
COC(=O)c1c(N)sc(Cc2ccccc2)c1C | 0.9% | 0.6% | 1.2 | -4.3% | -102.5* | -7.4%
